Results: PubChem BioAssay AID485364 (National Center for Advancing Translational Sciences (NCATS), 2010)
In all, about 360,000 compounds went through this assay and about 11,000 (3.1%) were called active. Another 4% or so got no clear call; they are omitted. Calls come from the whole dose curve; as a rule, active = well fitted inhibition curve with a large enough effect; inconclusive = small, poorly fitted or top-dose-only effect; inactive = no such curve, though single readings can be large or run the other way. The full list was thinned out, with actives kept by preference.

biological target: Schistosoma mansoni thioredoxin glutathione reductase (TGR) (UniProt Q962Y6); test: qHTS Assay for the Inhibitors of Schistosoma Mansoni Peroxiredoxins; details: purified TGR, DTNB reduction, TNB absorbance 405 nm; series mostly up to 114 µM; activity change, negative = inhibition: at the top concentration; note: nearly all actives have a fitted effect of over 60% in size
Procedure, shortened: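 First, TGR (20 nM dispensed) and NADPH were mixed with compound. Second, a 15 min room-temperature incubation followed. Third, further NADPH and then DTNB were added to start the reaction. Finally, TNB absorbance was monitored kinetically.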
% is set by controls: 0 for no effect and ±100 for the full control effect; potency is the fitted concentration of half-maximal effect.

| Structure (SMILES) | activity change, negative = inhibition | Potency |
| --- | --- | --- |
| CCCc1cc(-c2nc(-c3ccc(C)cc3)cs2)ccn1 | -0.4% (inactive) |  |
| COc1ccc(S(=O)(=O)N2CCC(C(=O)N3CCCC3)CC2)cc1C | -3.4% (inactive) |  |
| O=C(O)CCn1cc(C=C2C(=O)NC(=S)NC2=O)c(-c2cccc(Br)c2)n1 |  | 31.6 µM (active) |
| COc1cc(OC)c(C(=O)OCC(=O)N2CC(=O)Nc3ccccc32)cc1OC | -5.22% (inactive) |  |
| COc1ccc(CCN2C(=O)CC(N3CCC(C(N)=O)CC3)C2=O)cc1OC (configuration not stated) |  | 3.16 µM (active) |
| Cc1ccc(C(=O)N2CC(=O)Nc3ccccc32)o1 | -3.55% (inactive) |  |
| CN(C)S(=O)(=O)c1cccc(NC(=S)N/N=C/C(=O)c2ccccc2)c1 | -1.78% (inactive) |  |
| CC(=O)c1ccc(N2CCN(C3C(=O)c4ccccc4N3C(C)=O)CC2)cc1 (configuration not stated) | -15.5% (inactive) |  |
| CC(C)c1ccc(S(=O)(=O)Nc2ccc(O)c(Sc3nc4ccccc4s3)c2)cc1 | -6.03% (inactive) |  |
| COc1ccc(OC)c(NC(=O)CSc2nc3ccccc3nc2N2CCCCC2)c1 | 8.33% (inactive) |  |
| COc1ccccc1N1CCN(c2ccc(=O)n(CC(=O)NCc3ccc(OC(C)C)cc3)n2)CC1 | -0.678% (inactive) |  |
| COc1ccc(-n2c(SC)nc3sc4c(c3c2=O)CCN(C(C)=O)C4)cc1 | 7.25% (inactive) |  |
| Cc1n[nH]c(=O)c2c(NC(=O)CSc3ccccc3F)oc(C)c12 | -30.9% (inactive) |  |
| NC(=O)C1CCN(C2OC(=O)c3ccccc32)CC1 (configuration not stated) | -33.1% (inactive) |  |
| Cc1ccc(N2C(=O)CC(Sc3ncn[nH]3)C2=O)cc1 (configuration not stated) |  | 0.447 µM (active) |
| Cc1cccc(C(=O)Nc2ccc(S(=O)(=O)N3CCCCC3c3cccnc3)cc2)c1 (configuration not stated) | 11.3% (inactive) |  |
| CCn1c2c(c(=O)n3ncc(C(=O)N4CCN(c5ccccc5)CC4)c13)CN(Cc1ccc(OC)cc1)CC2 | -22.6% (inactive) |  |
| O=S(=O)(Nc1ccc2nc(-c3cccc(Cl)c3)oc2c1)c1ccccc1 | -2.42% (inactive) |  |
| COc1ccc(NC(=O)c2ccc3nc(C(C)C)oc3c2)cc1OC | -0.734% (inactive) |  |
| CCCCN(CC)C(=O)c1c[nH]c2ccc(S(=O)(=O)Nc3cccc(OC)c3)cc2c1=O | 3.28% (inactive) |  |
| O=c1cc2nc(-c3ccccc3)nc(SCCOc3ccc(Cl)cc3)n2[nH]1 | 0.903% (inactive) |  |
| CC(C)C1C2=C(CC(C)(C)CC2=O)ON1c1ccccc1 (configuration not stated) |  | 28.2 µM (active) |
| CCc1ccccc1NC(=O)c1ccc(F)c(S(=O)(=O)NC2CCCCCC2)c1 | 46.2% (inactive) |  |
| COc1ccc(CNc2nc(-c3ccc(Cl)cc3)nn2C(=O)c2ccccc2)cc1 | 2.53% (inactive) |  |
| CCCC(NC(=O)c1ccco1)c1nc2ccccc2[nH]1 (configuration not stated) | 0.492% (inactive) |  |

| Structure (SMILES) | activity change, negative = inhibition | Potency |
| --- | --- | --- |
| O=C(C1CCC(Cn2c(=O)c3sccc3n(Cc3ccccc3F)c2=O)CC1)N1CCCCC1 (configuration not stated) | 19% (inactive) |  |
| CCc1nn(CC(=O)Nc2cc(C)cc(C)c2)c(=O)c2cc3sccc3n12 | -2.35% (inactive) |  |
| CCOC(=O)c1cc(-c2ccccc2)n(CCC(=O)Nc2ccccc2CC)c1C | 9.85% (inactive) |  |
| Cc1ccc(NN=Nc2nc3c([nH]2)c(=O)n(C)c(=O)n3C)cc1 |  | 56.2 µM (active) |
| COc1ccc(S(=O)(=O)n2nc(C)c(S(=O)(=O)N3CCCCCC3)c2C)cc1 |  | inactive |
| C[C@@]12C(=O)N(c3cccc(Br)c3)C(=O)N1[C@H](c1ccc(Cl)cc1)[C@@H]1C(=O)N(C3CCCCC3)C(=O)[C@@H]12 | -24.8% (inactive) |  |
| CCOC(=O)c1c(NC(=O)/C=C/c2ccco2)sc(C)c1C |  | 35.5 µM (active) |
| O=C1NC(=O)N(Cc2ccco2)C(=O)/C1=C\c1cccn1CCOc1ccccc1 |  | 11.2 µM (active) |
| COC(=O)c1ccc(OC)c(Cn2c(=O)n(Cc3ccccc3)c(=O)c3c2c2cc(OC)ccc2n3C)c1 | -8.64% (inactive) |  |
| COC(=O)CN(C(=S)Nc1ccc(Cl)cc1)C1CC(=O)N(c2ccc(OC)cc2)C1=O (configuration not stated) | 3.21% (inactive) |  |
| O=C1C=C(c2ccc(Cl)cc2)C(=O)N1Nc1ccccc1 | -33.5% (inactive) |  |
| Cn1nnnc1SCCCNCc1cccc(OCc2ccc(Cl)cc2)c1 | -0.443% (inactive) |  |
| Cc1cccc2sc(N(CCCN(C)C)C(=O)CCS(=O)(=O)c3ccccc3)nc12 |  | 10 µM (active) |
| O=C(CSc1nc(-c2ccccc2)cs1)Nc1cccc([N+](=O)[O-])c1 | 7.7% (inactive) |  |
| Cc1ccc(-c2csc(N(Cc3ccco3)C(=O)c3cccs3)n2)cc1 | 2.38% (inactive) |  |
| O=C(O)c1ccc(NC(=O)c2ccc(COc3ccc(Cl)cc3)o2)cc1 | -20% (inactive) |  |
| Cc1ccc2c(c1)=C/C(=C\c1c(O)[nH]c(=O)[nH]c1=O)C(=O)N=2 |  | 14.1 µM (active) |
| CCn1cc(C(=O)OCC(=O)Nc2cc(C)cc(C)c2)c(=O)c2ccc(C)nc21 | 6.93% (inactive) |  |
| CCOc1ccccc1NC(=O)C1CCCN(S(=O)(=O)c2cn(C)cn2)C1 (configuration not stated) | 1.19% (inactive) |  |
| CCSc1nc(C)c(CCOc2cccc(C)c2)c(=O)[nH]1 | -7.91% (inactive) |  |
| COc1cc(C(=O)Nc2ccc(OCc3cc(=O)n4ccc(C)cc4n3)cc2)cc(OC)c1OC | 0.391% (inactive) |  |
| Cc1cccc(CCNC(=O)c2ccc3c(c2)nc2n3CCC(C)C2)c1 (configuration not stated) | 7.13% (inactive) |  |
| COc1cccc(NC(=O)c2csnn2)c1 | -7.81% (inactive) |  |
| Clc1ccccc1CSc1nncn2c1cc1occc12 | -12.1% (inactive) |  |
| COc1ccccc1NC(=O)c1sc2nc(C)c(C(=O)Nc3ccc(Cl)cc3)c(-c3ccc(Br)cc3)c2c1N | 2.29% (inactive) |  |

| Structure (SMILES) | activity change, negative = inhibition | Potency |
| --- | --- | --- |
| COc1ccc(/C=C(\C#N)c2c[nH]c3ccccc23)cc1 |  | 14.1 µM (active) |
| O=C(CSc1nccn1Cc1ccc(Cl)cc1)NCc1ccccc1 | -4.14% (inactive) |  |
| C=CCn1c(SCC(=O)NCC2CCCO2)nc2sc(C)c(C)c2c1=O (configuration not stated) | 4.37% (inactive) |  |
| Cc1c(CNCCc2ccccc2)c(C(=O)O)c(C)n1-c1ccccc1 |  | 44.7 µM (active) |
| CCOc1ccc(CCNC(=O)c2c(C)oc3ncn(C)c(=O)c23)cc1 | 0.186% (inactive) |  |
| Cc1cc(NS(=O)(=O)c2ccc3oc(=O)c4ncn(C)c4c3c2)ccc1Br | 1.12% (inactive) |  |
| Cn1c(SCC(=O)c2cccs2)nnc1-c1ccco1 |  | 44.7 µM (active) |
| COC(=O)c1ccc(COc2ccc(C#N)cc2)o1 | -7.11% (inactive) |  |
| Cc1ccc2onc(CC(=O)N3CCN(c4ccc(Cl)cc4)CC3)c2c1 | -6.48% (inactive) |  |
| CCOC(=O)COc1nc(C)cc(C(F)(F)F)c1C#N | 18% (inactive) |  |
| CCc1ccc(CNC(=O)c2cc3c(=O)n(CC)c4ccccc4c3s2)cc1 | 8.1% (inactive) |  |
| O=C(c1ccc(Cl)cc1)n1nc(-c2cccnc2)nc1NCc1ccc(F)cc1 | 1.24% (inactive) |  |
| CS(=O)(=O)c1ccc2c(c1)SC1=NC(=O)/C(=C/c3ccco3)C(=N)N12 |  | 20 µM (active) |
| COC(=O)c1cccc(Cn2nnc3sc4c(c3c2=O)CCC(C(C)(C)C)C4)c1 (configuration not stated) | 7.56% (inactive) |  |
| CCCC(=O)Nc1ccc(NC(=O)c2sc3ccccc3c2Cl)cc1 | -17.3% (inactive) |  |
| COc1ccc(NC(=O)CSc2nc3ncccc3[nH]2)c(OC)c1 | 3.81% (inactive) |  |
| Cc1cc(C)nc(NS(=O)(=O)c2ccc(NC(=O)c3cc(=O)c4ccc(C)c(C)c4o3)cc2)n1 | 8.3% (inactive) |  |
| CCOC(=O)c1cccc(NS(=O)(=O)c2cc(-c3cnc(C)o3)ccc2OC)c1 | -1.22% (inactive) |  |
| CCOc1ccc(NC(=O)C(=O)NCCc2csc3nc(-c4ccccc4F)nn23)cc1 | -0.856% (inactive) |  |
| COc1ccc(C(CNC(=O)c2ccc(S(=O)(=O)Nc3ccccc3F)cc2)N(C)C)cc1 (configuration not stated) | 0% (inactive) |  |
| O=C(C1CC(=O)N(c2ccc(F)cc2)C1)N1CCN(c2ccccc2)CC1 (configuration not stated) | -41.2% (inactive) |  |
| O=C(CNc1ccc(F)cc1F)NC(=O)NCc1ccco1 |  | 28.2 µM (active) |
| CN(CCOc1ccccc1)C(=O)c1cc(-c2ccco2)nc2ccccc12 |  | 3.16 µM (active) |
| COc1cc(C2C3C(=O)N(c4ccccc4)C(=O)C3ON2c2ccccc2)ccc1O (configuration not stated) | -32.2% (inactive) |  |
| CC(C)(C)OC(=O)N1CCC(c2c(C(=O)N3CCN(c4cccc(Cl)c4)CC3)cnn2-c2cccc(Cl)c2)CC1 | 14.1% (inactive) |  |

| Structure (SMILES) | activity change, negative = inhibition | Potency |
| --- | --- | --- |
| CCOc1ccccc1NC(=O)CN1CCCN(Cc2cccc(Cl)c2)S1(=O)=O | 5.08% (inactive) |  |
| O=c1cc(-c2ccccc2)nc(N2CCCCC2)[nH]1 | 0% (inactive) |  |
| CCC(=O)N1CCc2cc(S(=O)(=O)NC(Cc3ccccc3)C(=O)NCc3ccc(C)cc3)ccc21 (configuration not stated) | -0.785% (inactive) |  |
| CCN(CC)S(=O)(=O)c1ccc(C(=O)N=c2sc3cccc(OC)c3n2C)cc1 | 8.26% (inactive) |  |
| Cc1cc2c(cc3c(SCc4nc(-c5ccccc5)oc4C)nnc(C)n32)o1 | 1.33% (inactive) |  |
| COc1ccc(CNC(=O)c2ccc(NC(=O)N3CC4CCCN4c4ccccc43)cc2)cc1 (configuration not stated) | -14.3% (inactive) |  |
| Cc1cc(C)n(CCNC(=O)CC2C(=O)NCCN2Cc2ccc(C)o2)n1 (configuration not stated) |  | 39.8 µM (active) |
| COc1ccccc1C(c1nnnn1CC1CCCO1)N1CCN(c2ccccc2)CC1 (configuration not stated) | -1.2% (inactive) |  |
| CCc1cccc(NC(=O)CN(C)S(=O)(=O)c2ccc3[nH]c4c(c3c2)CCCC4)c1 | -3.12% (inactive) |  |
| Cc1cc(Cl)ccc1OCC(=O)N(Cc1ccc(N(C)C)cc1)C1CCS(=O)(=O)C1 (configuration not stated) | -3.15% (inactive) |  |
| Cc1cccc(NC(=O)/C(=C\c2ccco2)NC(=O)c2ccccc2)c1 |  | 20 µM (active) |
| Cc1cccc(C(=O)NC(=S)N(C)C2CCCCC2)c1 | 7.05% (inactive) |  |
| COc1cccc(C(=O)NCC(=O)OCc2cc(=O)n3ccsc3n2)c1 | -12.5% (inactive) |  |
| COc1ccccc1CNC(=O)CCCN1C(=O)NC2(CCCC2)C1=O | -11.2% (inactive) |  |
| Cc1cc(=O)[nH]c(N/N=C/c2ccc3c(c2)OCCO3)n1 |  | 39.8 µM (active) |
| Cc1nnc(N2CCC(C(=O)Nc3ccc(F)cc3)CC2)c2nn(-c3ccc(Cl)cc3)c(C)c12 | 0.308% (inactive) |  |
| CCCCN(CCCNC(=O)c1cc(Nc2ccccc2OC)nc2ccccc12)c1ccccc1 | -1.75% (inactive) |  |
| COc1cccc(CN2CCc3nc(SCC(=O)Nc4ccccc4)[nH]c(=O)c3C2)c1 | -2.13% (inactive) |  |
| O=C(CCSCc1ccccc1F)N1CCN(c2ccc(Cl)cc2)CC1 |  | inactive |
| CCN(Cc1ccccc1)C(=O)c1cn(-c2cccc(OC)c2)c(=O)c2ccccc12 | -14.9% (inactive) |  |
| CCc1ccc(S(=O)(=O)Nc2cc3c(cc2N2CCCCC2)n(C)c(=O)c(=O)n3C)cc1 |  | 50.1 µM (active) |
| CN(c1ccccc1)S(=O)(=O)c1ccc(Cl)c(C(=O)OCC(N)=O)c1 | 6.88% (inactive) |  |
